# Screening results (PubChem)
# This is a sample that favours compounds with a hit; in the whole collection about 4.2% have one here.
# D1 ag – activates the human D1 dopamine receptor; P21728; activation, % at 2 µM; HEK293 T-REx D1 cells, calcium flux, agonist mode; 1% of 360,000 active; in the data active = activation above about 30%; also: 0% is about no effect
#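 Agonism was scored from calcium flux recorded over 180 s (1 read/s) after pintool compound addition, following a 10-cycle baseline. Cells were inducible force-coupled HEK293 TREx D1, plated overnight at 30 C and loaded with no-wash calcium dye.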
# D1 antag – human D1 dopamine receptor antagonism. activity change, negative = inhibition, % at 10 µM. AID 504652. P21728. 3.2% of 360,000 active. HEK293 TREx D1 cells, calcium flux, dopamine EC80; hits give low values; in the data active = activity change below about -30%; also: % is scaled to controls: 0 for no effect and ±100 for the full control effect
#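 HEK293 T-REx cells expressing inducible, force-coupled D1 receptor; no-wash Ca dye, 30–90 min RT. Cmpd → 180 s read at 1 Hz → EC80 DA → 180 s read.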
# TRPV1 PAM – human TRPV1 potentiation; TRPV1-expressing cells, Fluo-8 calcium influx, capsaicin EC20 potentiation; potentiation, % at 8.33 µM; AID 540277; 0.02% of 320,000 active; in the data active = potentiation above about 80%; inconclusive = between about 30% and that limit; also: 0% is about no effect
# Target sequence (Q8NER1 whole entry, looked up): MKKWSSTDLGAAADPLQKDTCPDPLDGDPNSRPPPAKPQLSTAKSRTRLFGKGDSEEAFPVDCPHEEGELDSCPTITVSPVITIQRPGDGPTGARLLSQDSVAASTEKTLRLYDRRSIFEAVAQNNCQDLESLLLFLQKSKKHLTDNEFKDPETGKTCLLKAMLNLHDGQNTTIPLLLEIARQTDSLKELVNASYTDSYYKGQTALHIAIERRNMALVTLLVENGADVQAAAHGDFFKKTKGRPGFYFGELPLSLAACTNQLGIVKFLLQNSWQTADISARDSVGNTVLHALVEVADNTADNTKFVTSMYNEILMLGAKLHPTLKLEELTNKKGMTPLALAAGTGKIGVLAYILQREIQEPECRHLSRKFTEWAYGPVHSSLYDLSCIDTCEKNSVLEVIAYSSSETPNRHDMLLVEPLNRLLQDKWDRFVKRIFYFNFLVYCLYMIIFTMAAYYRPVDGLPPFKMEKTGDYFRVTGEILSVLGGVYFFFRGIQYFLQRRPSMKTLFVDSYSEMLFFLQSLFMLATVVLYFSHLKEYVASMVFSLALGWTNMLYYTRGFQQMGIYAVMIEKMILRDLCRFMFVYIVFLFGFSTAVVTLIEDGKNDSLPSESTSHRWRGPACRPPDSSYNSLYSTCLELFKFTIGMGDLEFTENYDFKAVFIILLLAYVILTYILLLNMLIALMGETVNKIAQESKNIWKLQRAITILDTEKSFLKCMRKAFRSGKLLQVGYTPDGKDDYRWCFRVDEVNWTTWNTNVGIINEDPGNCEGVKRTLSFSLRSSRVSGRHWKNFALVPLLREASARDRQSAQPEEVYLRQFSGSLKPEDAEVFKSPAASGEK
#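 Cells expressing TRPV1 were dye-loaded with Fluo-8 and read kinetically: 10 s baseline, 3 min after compound (agonist portion), then 2 min after EC20 capsaicin (allosteric enhancer portion). Calcium-bound dye fluorescence at 480/520 nm.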
# TRPV1 agonist – activates the human vanilloid receptor TRPV1; AID 540275; activation, % at 8.33 µM; 0.19% of 320,000 active; TRPV1-expressing cells, Fluo-8 calcium influx, agonist mode; Q8NER1; in the data active = activation above about 80%; inconclusive = between about 30% and that limit; also: 0% is about no effect
#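 Cells expressing TRPV1 were dye-loaded with Fluo-8 and read kinetically: 10 s baseline, 3 min after compound (agonist portion), then 2 min after EC20 capsaicin (allosteric enhancer portion). Calcium-bound dye fluorescence at 480/520 nm.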
# D1 potentiator – potentiators of human D1 dopamine receptor | P21728 | HEK293 TREx D1 cells, calcium flux, dopamine EC20 potentiation | potentiation, % at 10 µM | 0.036% of 360,000 active | AID 504651; in the data active = potentiation above about 30%; also: 0% is about no effect
# Numbers without * were called inactive; u = inconclusive; x = not tested or not shown; ! = not confirmed by another sample.
SMILES,D1 ag,D1 antag,TRPV1 PAM,TRPV1 agonist,D1 potentiator
CCCCNC(=O)CSc1nc2ccccc2nc1Cc1ccc(Cl)cc1,1,-1,x,x,-3
CCc1ccccc1Nc1ncnc2ccccc12,7,-60*,8,2,-8
C=CCn1c(N2CCN(c3ccc(OC)cc3)CC2)nc2c1c(=O)n(C)c(=O)n2C,15,-38*,11,-2,-6
COCCn1c(=NC(=O)c2nc3ccccc3s2)sc2cc(S(C)(=O)=O)ccc21,0,-85*,-14,-5,-4
CC(C)N(Cc1nc(-c2ccc(Cl)cc2)no1)C(=O)c1cccs1,7,-12,19,4,-9
COCCN1CCn2c(nc3cc(NC(=O)c4ccc(OC)cc4)ccc32)C1,0,-52*,14,2,-1
Oc1ccc(Br)cc1/C=N/n1c(C2CCCCC2)n[nH]c1=S,37*,-8,-7,2,3
CCOc1ccccc1C(=O)NCc1ccc2c(c1)CCN2C(=O)c1ccccc1,5,-38*,x,x,-4
Cn1nc(-c2ccccc2)c2nc3ccccc3nc21,94*,5,1,13,4
Cc1onc(-c2c(F)cccc2Cl)c1C(=O)c1ccccc1,1,-2,-8,29,-2
Cc1nn(-c2ccccc2)c2sc(C(=O)Nc3ccccc3Br)cc12,8,19,x,x,-5
Cc1cc(Cl)ccc1OCc1cc(=O)n2c3c(sc2n1)CCCC3,3,-31*,x,x,1
O=C(NCc1cccc(Cl)c1)NCc1noc2ccccc12,-1,-13,x,x,1
CC(=NCCc1ccccc1)C1=C(O)CCC1=O,0,-22,7,-7,-6
CN1C(=O)Cc2cc(S(=O)(=O)CCC(=O)Nc3ccccc3)ccc21,2,-24,x,x,-2
CCCCN(C)C(=O)c1ccc2c(c1)N(Cc1ccc(F)cc1)C(=O)c1ccccc1S2(=O)=O,0,0,x,x,-1
O=C(OCc1ccccc1Cl)c1ccc(-c2nnn(Cc3ccccc3)n2)cc1,3,-1,x,x,-3
COc1nnc(-c2ccc(N3CCCCC3)c(NC(=O)c3ccccc3)c2)c2ccccc12,2,-3,x,x,-5
Cc1ccc(S(=O)(=O)N(CCc2ccccc2)CC(=O)Nc2ccc(Br)cc2)cc1,6,2,x,x,-1
C(=C\c1ccco1)/C1=NN(c2ccccc2)C(c2ccco2)C1 (stereo unspecified),45*,7,11,9,-8
CC1=C(C(N)=O)C(c2cccc(F)c2)n2nc(SCc3ccccc3)nc2N1 (stereo unspecified),2,-16,x,x,2
Cc1cccc(NC(=O)CSc2nc3[nH]c(=O)cc(O)c3s2)c1,2,-32*,7,-7,6
Cc1cccc(C)c1NC(=O)C(NC=O)c1ccc(N(C)C)cc1 (stereo unspecified),2,-8,-1,0,-3
O=C(COc1ccccc1)Nc1c(C(=O)N2CCN(c3ccc(F)cc3)CC2)oc2ccccc12,5,-31*,x,x,-10
Cc1ccc(OC(C)C(=O)Nc2ccc(S(=O)(=O)N3CCOCC3)cc2)cc1 (stereo unspecified),39*,1,-14,u,2
SMILES,D1 ag,D1 antag,TRPV1 PAM,TRPV1 agonist,D1 potentiator
CCCCNC(=O)/C=C/c1ccc(OC)c(Br)c1,0,-30*,-19,u,-12
CN1CCN(CCCOc2ccc(-c3ccccc3)cc2)CC1,18,-33*,2,4,-1
CCOC(=O)C1CCN(c2nc3c(S(=O)(=O)c4ccc(Br)cc4)nnn3c3ccsc23)CC1,4,3,x,x,2
CC1(C)CC(=O)C([N+](=O)[O-])=C(NCCCO)C1,1,6,3,-5,-4
CCOC(=O)c1scc(-c2ccccc2)c1S(=O)(=O)Nc1ccccc1OC,4,2,x,x,-8
CSCCC(NS(=O)(=O)c1ccc2c(c1)oc(=O)n2C)C(=O)N1CCN(c2cccc(Cl)c2)CC1 (stereo unspecified),10,0,x,x,-6
O=C1CCCC(=O)N1c1ccc(N2CCN(c3ccccc3)CC2)c([N+](=O)[O-])c1,4,-46*,-2,2,-7
COc1ccccc1NS(=O)(=O)c1cc(NC(=S)NCCN2CCOCC2)ccc1N1CCOCC1,1,-34*,-13,-2,1
CC1(C)Oc2ccc(/C=C/C(=O)N3CCOCC3)c(O)c2C(N2CCOCC2)C1O (stereo unspecified),2,-8,1,3,-7
COc1cc(C(=S)N2CCOCC2)ccc1OC(=O)c1ccccc1[N+](=O)[O-],6,-33*,-15,8,-4
CCCCN1CC(c2nc3ccccc3n2CCCCOc2cc(C)ccc2C)CC1=O (stereo unspecified),12,-10,x,x,-2
O=C(c1ccc2c(c1)OCO2)N(c1ccccc1)C1C=CS(=O)(=O)C1 (stereo unspecified),3,-40*,2,3,2
C[C@@H]1C=C(C(=O)N2CCN(Cc3ccc4c(c3)OCO4)CC2)O[C@H](OCCCCO)C1,0,-38*,19,-2,-4
Cc1ccc(-n2nc(CO)c(C(=O)NCc3cccnc3)n2)cc1,1,-9,x,x,-1
COC(=O)C1=C(C)N(Cc2ccccc2)C(=NCCc2ccccn2)N[C@H]1c1cccc(C(F)(F)F)c1,34*,-15,-13,u,-5
O=C(NCc1ccc(Cl)cc1)c1cccc(NC(=O)c2ccccc2)c1,3,-34*,-5,3,-5
Cc1ccc(C(=O)NC(C)CCc2ccccc2)cc1[N+](=O)[O-] (stereo unspecified),17,-62*,-28,u,-6
C=CCSc1nnc(CC(OC)OC)n1-c1ccccc1,8,-37*,2,-2,0
Cc1cc(OCCOCCNCc2ccccc2)ccc1C(C)C,63*,-7,-8,10,-3
COc1ccc(C(=O)N2CCN(C3CCC(c4ccccc4)CC3)CC2)cc1OC (stereo unspecified),-1,-37*,-6,-1,-12
COCCn1c(C)cc(O)c(C(c2ccccc2)N2CCN(c3ccccc3)CC2)c1=O (stereo unspecified),-1,0,x,x,-2
COc1ccccc1N1CCN(C(=O)c2cc3c(s2)-c2ccccc2OC3)CC1,3,-4,-8,2,-12
CC(C)(C)C1CCC(=NNc2ccc(S(N)(=O)=O)cc2[N+](=O)[O-])CC1 (stereo unspecified),0,4,-3,0,-6
Fc1ccc(CNC(=S)NCc2cccc(Cl)c2)cc1,-1,-33*,-10,u,-4
